FLuc modulator = counter-screen for miR-21 project: firefly luciferase inhibitors or activators; P08659; purified FLuc, Km substrates, luminescence inhibition; Potency, µM (top dose mostly 57.5 µM), without a hit: at the highest dose activity change, negative = inhibition, actives largely listed as inhibitors; 360,000 compounds, 6.9% hits; AID 588342;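 further: plate controls were vehicle for no effect and reference inhibitor for full effect; nearly all actives have a fitted effect of over 55% in size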
Target sequence (P08659 whole entry, looked up): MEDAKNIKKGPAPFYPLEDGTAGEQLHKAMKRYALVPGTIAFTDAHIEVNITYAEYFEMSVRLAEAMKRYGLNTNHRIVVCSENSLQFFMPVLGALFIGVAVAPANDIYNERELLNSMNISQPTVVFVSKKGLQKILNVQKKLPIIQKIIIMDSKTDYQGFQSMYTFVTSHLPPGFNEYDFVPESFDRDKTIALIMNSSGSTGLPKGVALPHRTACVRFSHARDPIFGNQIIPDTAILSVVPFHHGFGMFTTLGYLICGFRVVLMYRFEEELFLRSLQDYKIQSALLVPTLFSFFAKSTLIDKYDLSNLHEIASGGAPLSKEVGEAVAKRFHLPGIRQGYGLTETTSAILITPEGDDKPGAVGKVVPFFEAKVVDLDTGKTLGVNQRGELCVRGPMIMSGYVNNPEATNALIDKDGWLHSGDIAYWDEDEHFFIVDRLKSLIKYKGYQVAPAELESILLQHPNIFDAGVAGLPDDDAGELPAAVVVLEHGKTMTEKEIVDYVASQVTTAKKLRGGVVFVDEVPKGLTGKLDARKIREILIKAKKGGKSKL
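Purified P. pyralis luciferase (10nM final) with 10uM D-luciferin and 10uM ATP (Km levels) in 50mM Tris acetate pH 7.5, 10mM Mg acetate, 0.01% Tween-20, 0.05% BSA; qHTS 6-point titration, ~60 µM downward; luminescence read.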
KinaseGlo FLuc = Kinase-Glo luciferase inhibition (counter-screen); Q27757; Kinase-Glo luciferase, ATP luminescence, 8 min; Potency, µM (top dose mostly 38.3 µM), without a hit: at the top dose activity change, negative = inhibition, usual class: inhibitors; 200,000 compounds, 0.28% hits; AID 1379; further: on the % scale 0 is the no-effect control and ±100 the full control effect; nearly all actives have a fitted effect of over 60% in size
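Kinase-Glo luciferase light output from ATP and luciferin was measured with 10 uM ATP, within the enzyme's linear range. Buffer: 50 mM imidazole pH 7.2, 50 mM KCl, 7 mM MgCl2, 0.01% Tween 20, 0.05% BSA; luminescence read after 8 min at ambient temperature.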
SMN2 splice up = SMN2 splice variant enhancement; HEK293 SMN2-luciferase splicing reporter, luminescence, 30-36 h; Potency, µM (series often up to 46.1 µM), for the others: top-dose activity change, positive = activation, usual class: activators; 210,000 compounds, 2.8% hits; AID 1458; further: % of control where 0% means no effect; nearly all actives have a fitted effect of over 55% in size
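qHTS luciferase splicing reporter: luminescence rises when SMN2 exon 7 is included in transfected HEK293 cells. Compound exposure lasted 30-36 h at 37C, with 4.5 mM final sodium butyrate as control, followed by a ONE-Glo read.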
NPC1 promoter act = activators of NPC1 promoter. Huh7 NPC1 promoter luciferase reporter, 24 h. Potency, µM (top dose mostly 9.22 µM), for inactives: top-dose activation, usual class: activators. 320,000 compounds, 2.4% hits. AID 485313; further: % of control where 0% means no effect; nearly all actives have a fitted effect of over 60% in size
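NPC1 promoter–luciferase Huh7 cells; 24 h compound; luminescence.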
Rab9 prom act = Rab9 promoter activation; Huh7 Rab9 promoter-luciferase reporter, luminescence, 24 h; Potency, µM (doses to about 9.22 µM), without a hit: top-dose activation, negative = inhibition, hits mostly activators; 320,000 compounds, 2.8% hits; AID 485297; further: % of control where 0% means no effect; nearly all actives have a fitted effect of over 60% in size
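Huh7 reporter line, Rab9 promoter upstream of luciferase. Compound exposure 24 h at 37 °C in reduced-serum medium with 10% FBS. Read-out: luminescence.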
ELG1 genotox = inducers of genotoxicity in HEK293T ELG1-luciferase cells; HEK293T ELG1-luciferase reporter, luminescence, 16 h; 330,000 compounds, 1.3% hits; Potency, µM (highest dose often 46 µM), for the others: at the top dose activity change, positive = activation, hits mostly activators; AID 504466; further: % of control where 0% means no effect; nearly all actives have a fitted effect of over 60% in size
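ELG1-luciferase HEK293T cells, 2,000/well; compound pinned in; 16 hr, 37 °C, 5% CO2; ONE-Glo, 30 min RT; luminescence on CCD imager.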
Active calls of the source: *; ? = inconclusive; nt = no result shown; ! = not active in a repeat; [ ] = dose if it differs, or a comment. A selection: hits, their analogues and other compounds. The true share with any hit is near 7.4%. The call rests on the fitted dose curve; in most records, active means well fitted curve in the direction sought with a large enough effect; inconclusive means small, poorly fitted or top-dose-only effect, or another doubt; inactive means no such curve, though single readings can be large; an effect the other way counts as inactive or inconclusive. Potency means the concentration at half of the fitted maximal effect.

SMILES	FLuc modulator	KinaseGlo FLuc	SMN2 splice up	NPC1 promoter act	Rab9 prom act	ELG1 genotox
Nc1nc2c(c(=O)[nH]1)C(c1ccccc1)C1=C(N2)c2ccccc2C1=O (stereo unspecified)	-3%	nt	nt	4%	1%	3%
COc1ccc(NC(=O)O/N=C/c2ccc(Br)cc2)cc1	27µM*	nt	nt	10%	0%	3%
Cn1/c(=N/NC(=O)c2ccccc2Br)sc2ccccc21	15µM*	-5%	?	?	4µM*	?
Cc1cccc2nc(CSc3nnc4ccccn34)cn12	11µM*	-5%	?	nt	nt	nt
Cc1c(Cl)cccc1NC(=O)Cn1c(=O)cc(C)c2c(C)nn(-c3cccc(F)c3)c21	4%	nt	nt	nt	nt	nt
Fc1ccc(/C=N/NC(=S)Nc2cccnc2)cc1F	-3%	1%	-11%	7%	2%	-2%
COc1cc(/C=N/NC(=O)c2ccccn2)ccc1OC(=O)c1ccccc1Br	4.8µM*	nt	nt	?	?	-5%
O=C(c1cc(-c2ccccn2)nc2ccc(Br)cc12)N1CCN(S(=O)(=O)c2ccccc2)CC1	-6%	-2%	5%	0%	0%	-6%
COc1ccc(Nc2cc(C(=O)NCc3ccccn3)c3ccccc3n2)c(OC)c1	11µM*	-7%	1%	6%	?	-6%
CC(=O)Nc1ccc(/C=C/c2noc(-c3ccccc3O)n2)cc1	?	nt	-8%	?	?	14%
Cc1ccc2c(c1)C(c1ccncc1)=NNC(c1ccc(F)cc1)=N2	-15%	-2%	15%	6%	14%	5%
Cc1cc(-c2nnc(SCC(=O)Nc3ccc(C)c(C)c3)n2N)n[nH]1	11µM*	nt	nt	18%	6%	1%
Cc1ccc(OCC(=O)Nc2ccccc2C(=O)OCc2cc(=O)n3c(C)csc3n2)cc1	-1%	nt	nt	nt	nt	nt
C/C(=N\Nc1cc(N2CCOCC2)ncn1)c1ccccc1	5.4µM*	nt	nt	2.5µM*	2.5µM*	?
N#C/C(=C\c1ccc(-c2cc(Cl)ccc2Cl)o1)C(=O)Nc1ccccc1C(=O)O	4.3µM*	nt	-1%	nt	nt	nt
COc1ccc(-c2cc(C(F)(F)F)nc(SCCC(=O)Nc3cccc(O)c3)n2)cc1	-3%	nt	-17%	nt	nt	nt
COc1ccc(C(=O)N=c2sccn2C)cc1	17µM*	-29%	?	?	?	?
COc1ccc(/C=C/c2nnc(NC(=O)CSc3ccc(Cl)cc3)s2)cc1	0%	1%	10µM*	?	?	?
COCC(C)n1c(C)cc(C(=O)CSc2nnc(-c3ccco3)o2)c1C (stereo unspecified)	nt	nt	nt	nt	nt	-2%
Cn1ccnc1SCc1cn2cc(Br)ccc2n1	3.8µM*	6%	?	0.32µM*	0.56µM*	?
Cc1ccc2c(c1)COc1c3ccc(C(=O)NCCO)cc3nn1-2	4.8µM*	nt	nt	1.1µM*	1µM*	15µM*
Cc1ccc(C2=NC(c3ccc(F)cc3)=Nc3ccc(C)cc3N2)cc1	-1%	nt	9%	nt	nt	nt
CCOc1ccccc1NC(=O)Cn1cnc2c1c(=O)n(C)c(=O)n2C	-1%	nt	-21%	nt	nt	nt
COc1ccc(-c2csc3nc[nH]c(=O)c23)cc1OC	-3%	nt	nt	-1%	7%[1.84 µM]	0%
COc1cccc(/C=C2\Oc3ccc(O)cc3C2=O)c1O	3.4µM*	nt	nt	?	?	?
SMILES	FLuc modulator	KinaseGlo FLuc	SMN2 splice up	NPC1 promoter act	Rab9 prom act	ELG1 genotox
C=C[C@]1(C)Cc2occ(C)c2C[C@H]1C(=C)C(=O)O	nt	-4%	?	nt	nt	nt
N/C(=N\OC(=O)c1cccc2ccccc12)c1ccc(Br)cc1	?	1%	?	15%	13%	-12%
Cc1ccsc1/C=N/N=C/c1sccc1C	1.1µM*	nt	nt	4µM*	1.6µM*	?
CCOC(=O)CNC(=O)CSc1nc(-c2ccccc2)ns1	?	1%	3%	1%	3%	2%
COc1ccc(/C=C/C(=O)O/N=C(\N)c2cccnc2)cc1OC	-11%	nt	nt	1%	3%	11%
COc1cccc(Oc2nnnn2-c2ccccc2)c1	17µM*	nt	nt	?	4µM*	?
Cc1onc(-c2ccccc2Cl)c1-c1nc(-c2ccccn2)no1	-8%	-3%	-10%	-3%	0%	-4%
Cc1cc2c(cc1C)NC(CC(=O)Nc1ccccc1SC(F)(F)F)C(=O)N2 (stereo unspecified)	4%	nt	-3%	nt	nt	nt
O=C(O)[C@@H]1[C@@H](C(=O)O)[C@@]23CCCC2=C2CC[C@@]3(C(=O)O)[C@@]3(C(=O)O)C[C@@]213	nt	-4%[7.66 µM]	-7%[9.22 µM]	nt	nt	nt
Nc1nnc(SCC(=O)c2ccc3ccccc3c2)s1	19µM*	-2%	?	4.5µM*	4µM*	12µM*
O=C(Nc1ccc(F)cc1)Nc1cccnc1Cl	17µM*	nt	nt	23%	?	4%
CNC(=O)N(O)C1N(NC(=O)Nc2cccc3ccccc23)C(=S)SC1(C)C (stereo unspecified)	-1%	0%	7.1µM*	-4%	-1%	4%
O=C(Oc1ccc(/C=N/NC(=O)c2ccccn2)cc1)c1cccc(Br)c1	-6%	nt	nt	4µM*	3.5µM*	16µM*
O=C(CN1C(=O)/C(=C/c2cccc(Br)c2)SC1=S)NCCCN1CCOCC1	21µM*	nt	nt	5%	6%	-3%
COc1cc(OC)cc(-c2ncc3ccccn23)c1	17µM*	-7%	-6%	1%	4%	4%
Cc1sc(NC(=O)c2ccccc2)c(C#N)c1-c1ccccc1	2.4µM*	-6%	8.9µM*	2.8µM*	1.6µM*	?
O=C(Nc1ccc(N2CCOCC2)cc1)c1cc2c(s1)CCCC2	?	5%	-12%	10%	2%	11%
COCCc1nc2ccc(C(=O)N(C)Cc3cccc(-n4cccn4)c3)cc2o1	21µM*	nt	nt	2.8µM*	2.8µM*	?
Cc1ccc(CCNC(=O)c2ccc3c(c2)N(Cc2ccccc2F)C(=O)c2ccccc2S3=O)cc1 (stereo unspecified)	-2%	nt	7%	nt	nt	nt
COc1ccccc1C(=O)Nc1ccc2c(c1)nc(CN1CCN(C(C)=O)CC1)n2C	-10%	0%	-15%	-4%	-5%	5%
CN(C)c1ccc(/C=N/NC(=O)CCC(=O)NCc2ccccc2)cc1	?	1%	8%	0%	2%	-1%
O=c1cccccc1NN=C1CCCCC1	12µM*	nt	nt	12%	10%	17%
NC(=O)Cn1c(=O)n(-c2ccc(F)c(Cl)c2)c(=O)c2sc3ccccc3c21	1%	nt	-3%	nt	nt	nt
c1coc(-c2nc3nc4ccccc4nc3n2-c2ccc3c(c2)OCCO3)c1	3.8µM*	-15%	-20%	2%	15%	-6%
